Measurements published in publication PMC7862700, “An all-to-all approach to the identification of sequence-specific readers for epigenetic DNA modifications on cytosine”.

Columns and labels:
Experiment in all cases: DAPPL (digital affinity profiling via proximity ligation, sequencing); 10 mM Tris-HCl pH 7.5, 50 mM NaCl, 1 mM DTT, 4% glycerol, room temperature, 30 min; GST-TFs on glutathione beads, 16-mer random dsDNA library, 0.1% formaldehyde crosslink after washing; high values mean tight binding
Settings in all cases: protein: recombinant; tags: N-terminal GST; dsDNA, one strand shown
FEV = molecular target: T1, FEV (Homo sapiens, UniProt Q99581 1-238)
T1 sequence: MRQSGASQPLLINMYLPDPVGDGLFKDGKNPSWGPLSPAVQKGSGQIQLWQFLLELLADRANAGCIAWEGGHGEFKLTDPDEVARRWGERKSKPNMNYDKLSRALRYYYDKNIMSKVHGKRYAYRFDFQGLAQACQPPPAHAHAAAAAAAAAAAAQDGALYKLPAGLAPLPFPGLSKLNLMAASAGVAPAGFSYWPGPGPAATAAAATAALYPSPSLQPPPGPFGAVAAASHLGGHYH
How it was run: (§1)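 Sequencing on an Illumina NextSeq500 followed washing, crosslinking with 0.1% formaldehyde, proximity ligation (BsaI/T4 ligase, 1 h, 37 °C) and PCR amplification of pools that had been incubated for 30 min at room temperature with 200 nmole of a random double-stranded 16-mer DNA library in Tris/NaCl/DTT/glycerol buffer. Each pool held DNA-barcoded human transcription factors, expressed in yeast as GST fusions and captured on glutathione beads, plus a tag-only sample. Binding signal is a hexamer's read frequency for a factor divided by its frequency in the tag-only sample.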

ETV5 = ETV5 (Homo sapiens, UniProt P41161 1-510)
ETV5, sequence (P41161 whole entry): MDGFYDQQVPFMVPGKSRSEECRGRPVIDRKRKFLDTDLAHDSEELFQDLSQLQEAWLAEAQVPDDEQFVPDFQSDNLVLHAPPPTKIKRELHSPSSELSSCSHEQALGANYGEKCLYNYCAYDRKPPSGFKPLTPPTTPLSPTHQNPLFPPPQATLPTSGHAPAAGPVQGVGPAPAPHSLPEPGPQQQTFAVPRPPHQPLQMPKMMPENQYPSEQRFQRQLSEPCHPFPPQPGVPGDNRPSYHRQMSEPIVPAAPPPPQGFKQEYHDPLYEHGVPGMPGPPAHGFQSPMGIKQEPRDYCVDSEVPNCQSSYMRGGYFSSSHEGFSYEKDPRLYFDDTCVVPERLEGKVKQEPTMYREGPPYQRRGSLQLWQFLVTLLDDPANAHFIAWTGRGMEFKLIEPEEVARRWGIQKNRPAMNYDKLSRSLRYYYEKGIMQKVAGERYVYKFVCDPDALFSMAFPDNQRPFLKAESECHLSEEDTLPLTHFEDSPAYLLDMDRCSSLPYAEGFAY
How it was run: as §1

SPIC = molecular target: T2, SPIC (Homo sapiens, UniProt Q8N5J4 1-248)
T2 sequence: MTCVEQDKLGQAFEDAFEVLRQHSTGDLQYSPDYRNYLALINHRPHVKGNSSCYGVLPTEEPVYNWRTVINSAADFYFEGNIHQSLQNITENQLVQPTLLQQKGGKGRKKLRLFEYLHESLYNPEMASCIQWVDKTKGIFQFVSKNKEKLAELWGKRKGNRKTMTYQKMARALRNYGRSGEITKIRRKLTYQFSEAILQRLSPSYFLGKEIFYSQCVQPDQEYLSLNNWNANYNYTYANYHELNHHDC
How it was run: as §1

ELF4 = ELF4 (Homo sapiens, UniProt Q99607 1-663)
ELF4, sequence (Q99607 whole entry): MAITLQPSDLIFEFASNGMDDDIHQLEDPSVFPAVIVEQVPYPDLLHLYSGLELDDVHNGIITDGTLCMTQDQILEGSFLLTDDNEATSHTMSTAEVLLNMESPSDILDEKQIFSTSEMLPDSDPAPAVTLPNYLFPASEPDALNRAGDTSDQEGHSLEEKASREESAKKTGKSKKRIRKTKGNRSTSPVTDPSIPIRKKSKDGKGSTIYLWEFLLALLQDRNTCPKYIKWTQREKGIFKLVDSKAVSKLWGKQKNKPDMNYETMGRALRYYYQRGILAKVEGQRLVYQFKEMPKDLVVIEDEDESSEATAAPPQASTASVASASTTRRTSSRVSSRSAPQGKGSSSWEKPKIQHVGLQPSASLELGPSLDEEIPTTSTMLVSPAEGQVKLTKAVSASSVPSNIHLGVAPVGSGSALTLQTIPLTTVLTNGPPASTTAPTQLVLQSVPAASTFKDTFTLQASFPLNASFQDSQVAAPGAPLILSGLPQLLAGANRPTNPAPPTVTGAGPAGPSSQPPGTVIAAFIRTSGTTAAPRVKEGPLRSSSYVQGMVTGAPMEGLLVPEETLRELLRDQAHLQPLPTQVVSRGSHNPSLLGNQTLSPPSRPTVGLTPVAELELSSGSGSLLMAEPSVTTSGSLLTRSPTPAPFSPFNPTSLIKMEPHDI
How it was run: as §1

ELK4 = molecular target: T3, ELK4 (Homo sapiens, UniProt P28324-2 1-405)
T3 sequence: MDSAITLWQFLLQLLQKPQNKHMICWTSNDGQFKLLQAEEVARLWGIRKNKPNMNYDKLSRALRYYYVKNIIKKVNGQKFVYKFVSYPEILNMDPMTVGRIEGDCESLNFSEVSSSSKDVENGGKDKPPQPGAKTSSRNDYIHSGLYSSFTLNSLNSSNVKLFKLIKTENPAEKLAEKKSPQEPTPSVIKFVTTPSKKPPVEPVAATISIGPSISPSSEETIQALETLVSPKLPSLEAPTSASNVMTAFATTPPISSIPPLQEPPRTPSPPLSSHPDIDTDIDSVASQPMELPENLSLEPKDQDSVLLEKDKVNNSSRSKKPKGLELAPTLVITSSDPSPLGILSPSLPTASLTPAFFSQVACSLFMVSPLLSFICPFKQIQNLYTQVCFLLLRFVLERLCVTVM
How it was run: as §1

ETV2 = molecular target: T4, ETV2 (Homo sapiens, UniProt O00321 1-342)
T4 sequence: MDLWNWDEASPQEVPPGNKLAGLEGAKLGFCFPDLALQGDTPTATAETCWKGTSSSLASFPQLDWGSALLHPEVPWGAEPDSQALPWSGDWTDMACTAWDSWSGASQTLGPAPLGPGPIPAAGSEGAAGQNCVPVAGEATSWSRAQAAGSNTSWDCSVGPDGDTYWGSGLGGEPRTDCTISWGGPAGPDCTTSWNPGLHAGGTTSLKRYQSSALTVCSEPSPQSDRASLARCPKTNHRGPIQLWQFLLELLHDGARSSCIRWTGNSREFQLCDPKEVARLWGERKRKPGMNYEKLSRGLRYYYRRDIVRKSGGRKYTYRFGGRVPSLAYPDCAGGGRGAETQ
How it was run: as §1

ELF3 = molecular target: T5, ELF3 (Homo sapiens, UniProt P78545 1-371)
T5 sequence: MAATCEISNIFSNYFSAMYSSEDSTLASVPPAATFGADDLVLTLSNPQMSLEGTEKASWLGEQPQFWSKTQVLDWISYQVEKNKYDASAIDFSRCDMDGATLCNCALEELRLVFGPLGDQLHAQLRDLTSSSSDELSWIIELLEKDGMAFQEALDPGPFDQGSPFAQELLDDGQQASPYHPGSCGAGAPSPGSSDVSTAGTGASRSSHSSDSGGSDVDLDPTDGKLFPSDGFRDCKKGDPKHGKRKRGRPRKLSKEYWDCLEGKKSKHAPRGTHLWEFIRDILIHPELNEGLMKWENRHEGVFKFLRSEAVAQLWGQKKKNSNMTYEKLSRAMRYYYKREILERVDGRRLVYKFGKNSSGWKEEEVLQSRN
How it was run: as §1

CRX = CRX (Homo sapiens, UniProt O43186 1-299)
CRX, sequence (O43186 whole entry): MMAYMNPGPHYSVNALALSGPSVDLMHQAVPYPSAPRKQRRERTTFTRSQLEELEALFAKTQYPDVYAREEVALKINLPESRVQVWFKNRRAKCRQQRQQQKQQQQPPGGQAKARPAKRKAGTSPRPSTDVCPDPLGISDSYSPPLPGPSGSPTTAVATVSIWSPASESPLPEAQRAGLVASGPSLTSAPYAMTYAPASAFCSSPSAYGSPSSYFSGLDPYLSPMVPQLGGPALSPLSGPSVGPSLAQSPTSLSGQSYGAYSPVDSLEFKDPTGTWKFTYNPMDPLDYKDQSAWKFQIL
How it was run: as §1

ETV1 = ETV1 (Homo sapiens, UniProt P50549 1-477)
ETV1, sequence (P50549 whole entry): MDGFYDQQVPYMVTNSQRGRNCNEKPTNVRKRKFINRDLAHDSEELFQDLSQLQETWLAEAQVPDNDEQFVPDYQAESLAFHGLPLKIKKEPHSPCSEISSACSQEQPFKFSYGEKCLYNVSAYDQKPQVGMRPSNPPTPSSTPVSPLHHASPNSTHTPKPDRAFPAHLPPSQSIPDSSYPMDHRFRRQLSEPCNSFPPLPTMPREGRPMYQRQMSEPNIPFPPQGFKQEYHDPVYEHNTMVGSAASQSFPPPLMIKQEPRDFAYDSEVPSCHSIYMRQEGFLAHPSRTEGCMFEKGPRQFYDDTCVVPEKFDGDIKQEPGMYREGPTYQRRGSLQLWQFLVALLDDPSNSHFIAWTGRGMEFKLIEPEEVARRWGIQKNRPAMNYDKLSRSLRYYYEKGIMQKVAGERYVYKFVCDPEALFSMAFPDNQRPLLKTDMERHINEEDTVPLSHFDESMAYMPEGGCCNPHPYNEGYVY
How it was run: as §1

ERF = molecular target: T6, ERF (Homo sapiens, UniProt P50548 1-548)
T6 sequence: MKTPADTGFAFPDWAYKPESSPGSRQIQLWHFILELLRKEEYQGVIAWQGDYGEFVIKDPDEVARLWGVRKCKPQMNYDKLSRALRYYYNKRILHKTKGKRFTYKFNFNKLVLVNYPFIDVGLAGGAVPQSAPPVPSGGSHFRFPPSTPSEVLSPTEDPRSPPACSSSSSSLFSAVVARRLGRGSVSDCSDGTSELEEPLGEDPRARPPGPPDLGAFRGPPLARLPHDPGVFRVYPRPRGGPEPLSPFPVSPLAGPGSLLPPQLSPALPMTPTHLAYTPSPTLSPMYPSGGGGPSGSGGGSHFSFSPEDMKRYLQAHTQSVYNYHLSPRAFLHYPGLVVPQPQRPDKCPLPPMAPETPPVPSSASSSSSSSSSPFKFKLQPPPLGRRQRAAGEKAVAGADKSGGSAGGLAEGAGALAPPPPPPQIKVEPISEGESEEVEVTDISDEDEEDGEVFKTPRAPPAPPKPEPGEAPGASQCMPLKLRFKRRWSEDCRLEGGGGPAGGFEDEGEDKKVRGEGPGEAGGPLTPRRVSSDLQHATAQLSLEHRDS
How it was run: as §1

ETV3L = molecular target: T7, ETV3L (Homo sapiens, UniProt Q6ZN32 1-361)
T7 sequence: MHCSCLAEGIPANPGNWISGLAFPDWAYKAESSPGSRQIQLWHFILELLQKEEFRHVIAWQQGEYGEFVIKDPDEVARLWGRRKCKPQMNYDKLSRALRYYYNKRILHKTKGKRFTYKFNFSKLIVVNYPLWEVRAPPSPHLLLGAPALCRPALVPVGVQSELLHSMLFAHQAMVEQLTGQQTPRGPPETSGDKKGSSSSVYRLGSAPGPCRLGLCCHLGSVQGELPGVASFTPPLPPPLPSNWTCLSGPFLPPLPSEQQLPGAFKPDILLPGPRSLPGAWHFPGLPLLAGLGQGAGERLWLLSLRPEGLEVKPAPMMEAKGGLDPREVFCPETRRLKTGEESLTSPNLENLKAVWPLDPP
How it was run: as §1

ETS2 = molecular target: T8, ETS2 (Homo sapiens, UniProt P15036 1-469)
T8 sequence: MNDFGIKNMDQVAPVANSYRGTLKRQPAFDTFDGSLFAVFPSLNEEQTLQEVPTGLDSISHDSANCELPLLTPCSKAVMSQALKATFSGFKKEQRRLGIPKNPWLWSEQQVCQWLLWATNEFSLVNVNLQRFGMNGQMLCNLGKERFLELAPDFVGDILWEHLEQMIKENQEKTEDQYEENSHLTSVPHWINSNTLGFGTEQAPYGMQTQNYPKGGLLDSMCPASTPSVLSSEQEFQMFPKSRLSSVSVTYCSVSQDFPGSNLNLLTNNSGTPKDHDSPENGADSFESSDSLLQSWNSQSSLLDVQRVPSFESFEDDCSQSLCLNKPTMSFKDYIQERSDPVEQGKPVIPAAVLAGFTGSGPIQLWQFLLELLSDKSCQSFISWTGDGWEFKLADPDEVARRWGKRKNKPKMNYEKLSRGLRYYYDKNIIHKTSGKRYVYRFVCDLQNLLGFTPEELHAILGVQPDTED
How it was run: as §1

SPDEF = molecular target: T9, SPDEF (Homo sapiens, UniProt O95238 1-335)
T9 sequence: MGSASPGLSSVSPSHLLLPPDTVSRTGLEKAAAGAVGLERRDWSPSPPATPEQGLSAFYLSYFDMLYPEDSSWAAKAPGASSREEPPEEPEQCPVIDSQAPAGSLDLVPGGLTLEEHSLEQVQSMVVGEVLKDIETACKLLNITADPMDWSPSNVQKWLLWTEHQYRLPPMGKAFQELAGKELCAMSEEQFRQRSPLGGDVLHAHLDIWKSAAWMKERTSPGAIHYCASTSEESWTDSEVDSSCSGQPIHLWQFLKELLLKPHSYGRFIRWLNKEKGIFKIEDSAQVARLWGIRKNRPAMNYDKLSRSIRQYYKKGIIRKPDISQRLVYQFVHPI
How it was run: as §1

ETV7 = molecular target: T10, ETV7 (Homo sapiens, UniProt Q9Y603 1-341)
T10 sequence: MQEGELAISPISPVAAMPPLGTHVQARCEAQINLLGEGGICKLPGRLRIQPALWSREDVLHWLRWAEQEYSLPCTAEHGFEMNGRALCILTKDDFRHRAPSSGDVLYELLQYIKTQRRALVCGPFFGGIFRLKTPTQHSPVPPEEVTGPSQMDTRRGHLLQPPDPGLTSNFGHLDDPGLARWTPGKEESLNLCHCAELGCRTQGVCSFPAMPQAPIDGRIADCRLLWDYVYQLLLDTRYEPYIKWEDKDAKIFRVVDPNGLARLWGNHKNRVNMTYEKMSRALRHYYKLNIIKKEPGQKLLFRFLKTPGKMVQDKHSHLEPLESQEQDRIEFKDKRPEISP
How it was run: as §1

ELF5 = molecular target: T11, ELF5 (Homo sapiens, UniProt Q9UKW6-2 1-255)
T11 sequence: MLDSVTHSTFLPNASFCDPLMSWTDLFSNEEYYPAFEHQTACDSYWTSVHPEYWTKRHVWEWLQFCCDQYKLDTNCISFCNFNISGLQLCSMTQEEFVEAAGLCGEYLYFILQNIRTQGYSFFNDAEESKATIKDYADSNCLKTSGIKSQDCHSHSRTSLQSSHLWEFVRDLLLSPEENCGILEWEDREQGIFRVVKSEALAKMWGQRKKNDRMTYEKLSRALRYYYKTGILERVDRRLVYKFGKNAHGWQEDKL
How it was run: as §1

ETV3 = molecular target: T12, ETV3 (Homo sapiens, UniProt P41162-2 1-143)
T12 sequence: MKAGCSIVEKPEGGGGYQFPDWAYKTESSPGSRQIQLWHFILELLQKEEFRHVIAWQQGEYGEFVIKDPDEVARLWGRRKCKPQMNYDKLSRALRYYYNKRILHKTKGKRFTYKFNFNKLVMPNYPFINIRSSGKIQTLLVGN
How it was run: as §1

ETV6 = ETV6 (Homo sapiens, UniProt P41212 1-452)
ETV6, sequence (P41212 whole entry): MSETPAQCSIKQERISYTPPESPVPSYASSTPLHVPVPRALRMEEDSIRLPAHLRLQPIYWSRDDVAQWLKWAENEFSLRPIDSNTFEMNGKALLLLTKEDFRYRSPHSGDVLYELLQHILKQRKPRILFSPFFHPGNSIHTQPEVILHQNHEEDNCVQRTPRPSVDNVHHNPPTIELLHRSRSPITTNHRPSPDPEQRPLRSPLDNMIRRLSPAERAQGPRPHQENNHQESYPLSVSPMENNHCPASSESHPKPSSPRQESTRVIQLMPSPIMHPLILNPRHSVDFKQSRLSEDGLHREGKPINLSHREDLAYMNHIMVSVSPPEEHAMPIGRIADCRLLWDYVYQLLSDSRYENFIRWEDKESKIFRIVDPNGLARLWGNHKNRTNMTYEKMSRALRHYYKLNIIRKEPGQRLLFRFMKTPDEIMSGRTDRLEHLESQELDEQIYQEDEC
How it was run: as §1

Sequence: CCCTTG
- binding signal (FEV): 1.16 fold enrichment (6-mer frequency, TF over GST control)
- binding signal (ETV5): 1.11 fold enrichment (6-mer frequency, TF over GST control)
- binding signal (SPIC): 1.26 fold enrichment (6-mer frequency, TF over GST control)
- binding signal (ELF4): 1.25 fold enrichment (6-mer frequency, TF over GST control)
- binding signal (ELK4): 1.2 fold enrichment (6-mer frequency, TF over GST control)
- binding signal (ETV2): 1.23 fold enrichment (6-mer frequency, TF over GST control)
- binding signal (ELF3): 1.19 fold enrichment (6-mer frequency, TF over GST control)
- binding signal (CRX): 1.01 fold enrichment (6-mer frequency, TF over GST control)
- binding signal (ETV1): 1.19 fold enrichment (6-mer frequency, TF over GST control)
- binding signal (ERF): 1.24 fold enrichment (6-mer frequency, TF over GST control)
- binding signal (ETV3L): 1.08 fold enrichment (6-mer frequency, TF over GST control)
- binding signal (ETS2): 1.16 fold enrichment (6-mer frequency, TF over GST control)
- binding signal (SPDEF): 1.28 fold enrichment (6-mer frequency, TF over GST control)
- binding signal (ETV7): 1.18 fold enrichment (6-mer frequency, TF over GST control)
- binding signal (ELF5): 1.1 fold enrichment (6-mer frequency, TF over GST control)
- binding signal (ETV3): 1.13 fold enrichment (6-mer frequency, TF over GST control)
- binding signal (ETV6): 1.17 fold enrichment (6-mer frequency, TF over GST control)
